# Sampled rows, rich in hits. Any-hit rate of the full collection: about 13%.
# WT yeast gro inh: growth inhibition of WT yeast, mitochondrial fusion screen; AID 1362; 190,000 tested, 2.1% active; inhibition, % at 10 µM; mitochondrial fusion phenotypic screen, WT strain; in the data active means inhibition above about 58%; tested in S. cerevisiae
# CHOP inh: CHOP inhibition in unfolded protein response. CHO-K1 CHOP-promoter luciferase, tunicamycin-induced, 15-18 h. AID 2732. inhibition, % at 10 µM. 220,000 tested, 3.8% active;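 active means compounds that reduced the stress-induced luciferase reporter signal by more than about 70% of percent inhibition, limit read from the data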;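 further: 0% = tunicamycin plus vehicle and 100% = wells without tunicamycin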
# L major viab: reduces viability of Leishmania major promastigotes; resazurin fluorescence viability; inhibition, % at 10 µM; 200,000 tested, 9% active; AID 1063; in the data active means inhibition above about 50%;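 further: promastigotes grown with compound for 44 hours at 28 °C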
# RAM inhibit: blocks the yeast RAM network. 190,000 tested, 1.8% active. AID 868. S. cerevisiae dse1pr::URA3 reporter, 5-FOA growth OD615, 2 d; analog-sensitive cbk1-as2 kinase mutant strain. inhibition, % at 50 µM;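 active means inhibition above a set limit, 3 SD over mean compound inhibition, cut at about 8.4% in these data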;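 further: 0% = DMSO-only wells with no growth and 100% = 10 µM 1-NA-PP1 full growth; inhibition rescues growth on 5-FOA so higher OD means more RAM inhibition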
# An asterisk follows results filed as active; . = not tested or not shown.
SMILES,WT yeast gro inh,CHOP inh,L major viab,RAM inhibit
Cc1cccc(OCc2nc(C#N)c(NCc3ccc4c(c3)OCO4)o2)c1,52.6,56.6,7.2,10.6*
Cc1ccc(NC(=O)Cn2cnc3sc(C(=O)NCCN(C)C)c(C)c3c2=O)cc1Cl,-6.9,6.7,76.1*,0.0
CC(=O)Nc1ccc(S(=O)(=O)N(C)CC(=O)OCC(=O)c2cc(C)n(-c3ccc4c(c3)OCO4)c2C)cc1,-11.9,-3.0,0.1,0.0
COc1cc2nc(SCc3ccc(F)cc3)n(Cc3cccs3)c(=N)c2cc1OC,1.1,-0.4,11.3,4.0
CCc1nnc(NC(=O)C2CCCN(S(=O)(=O)c3ccc(OC)cc3)C2)s1 (stereo unspecified),-21.3,-9.5,-1.8,3.7
CCCc1cc2c(cc1NC(=O)c1ccc(Br)cc1)OCO2,-9.1,82.5*,-1.8,1.3
O=C(NCCN1CCN(Cc2ccccc2Cl)CC1)Nc1ccccc1,-0.3,10.6,82.2*,-0.4
CCOc1ccc(S(=O)(=O)N2CCCC2)cc1,-0.3,-36.8,-3.2,-0.7
CCOC(=O)c1c(C)[nH]c(C(=O)CSc2ccc(Cl)cc2)c1C,8.5,70.2*,-4.6,1.4
COc1cccc(C2NC(=S)NC3=C2CCc2ccccc23)c1 (stereo unspecified),6.3,-1.0,-2.4,1.7
NS(=O)(=O)c1ccc(NC(=O)N2c3ccccc3Sc3ccccc32)cc1,18.4,29.4,-2.4,9.4*
O=C(O)c1ncn(Cc2ccc(Br)cc2)c1C(=O)O,10.6,-5.9,-3.7,-0.4
CN1CCN(CCP(=O)(c2ccccc2)c2ccccc2)CC1,-8.9,72.6*,-4.8,0.9
S=c1[nH]nc(-c2cccs2)n1/N=C/c1cn(-c2ccccc2)nc1-c1cccs1,.,79.2*,.,.
O=[N+]([O-])c1cc(-c2nc3nc4ccccc4nc3n2CCc2ccccc2)cc([N+](=O)[O-])c1,2.5,65.8,60.7*,4.7
COC(=O)c1c(-c2ccc(F)cc2)csc1NC(=O)c1ccco1,8.4,-29.9,0.8,2.7
CC/C(=C(\c1ccc(O)cc1)c1ccc(OCCN(C)C)cc1)c1ccccc1,56.4,-12.2,.,.
COCc1c(C(=O)N/N=C/c2cccc3ccccc23)nnn1-c1nonc1N,8.1,46.5,-2.6,1.1
COc1cc(/C=N/Nc2nc(Nc3ccccc3)nc(N3CCCCC3)n2)ccc1OCC(=O)O,1.2,16.2,-11.3,0.0
O=C(COc1cccc2cccnc12)Nc1ccccc1N1CCOCC1,7.3,-0.6,3.6,-0.4
COc1ccc(C(=O)NCC(=O)OCC(=O)N2CCC(C)CC2)cc1OC,-12.4,11.3,-13.1,-0.5
CCOc1ccc(OCCN2C(=O)NC(Cc3c[nH]c4ccccc34)C2=O)cc1 (stereo unspecified),-10.8,-4.7,7.8,-0.3
C=C(C)[C@@H]1CC=C(CN2CCC(N3CCC(C(=O)N4CCCC4)CC3)CC2)CC1,19.4,11.2,79.4*,2.0
O=C(Nc1cccc([N+](=O)[O-])c1)C12CC3CC(C1)CC(n1cnc([N+](=O)[O-])n1)(C3)C2,2.9,14.6,75.8*,1.2
CCOC(=O)c1[nH]c2cc3c(cc2c1NC(=O)CN1CC(C)CC(C)C1)OCO3 (stereo unspecified),18.8,79.4*,23.6,0.9
SMILES,WT yeast gro inh,CHOP inh,L major viab,RAM inhibit
COc1ccc(N2CCN(Cc3nc4cc(Cl)ccc4c(=O)[nH]3)CC2)cc1,-10.1,18.0,-2.7,1.1
CC(=O)c1ccc(Oc2nc3c(c(=O)n(C)c(=O)n3C)n2C)cc1,-7.6,15.1,-7.0,2.8
CC1CCc2c(sc(NC(=O)CCCn3cnc([N+](=O)[O-])n3)c2C(N)=O)C1 (stereo unspecified),-11.9,40.0,92.3*,1.9
CSc1nc2ccc3nc(NC(=O)C4COc5ccccc5O4)sc3c2s1 (stereo unspecified),6.2,49.8,78.5*,3.5
COc1cccc(C(=O)/C=C/Nc2ccc(S(=O)(=O)Nc3ccc(C(C)=O)cc3)cc2)c1,13.1,19.3,20.4,2.8
OCCC1CN(CC(c2ccccc2)c2ccccc2)CCN1C1CCCC1 (stereo unspecified),-1.1,33.6,86.9*,0.6
O=C1/C(=C\c2ccc(O)cc2)SC(=S)N1c1cccnc1,6.0,78.4*,-3.8,3.5
CN1CCN(NS(=O)(=O)c2cccs2)CC1,-2.4,-6.3,40.6,-1.2
Cc1ccc(NC(=S)NCCC2=CCCCC2)cc1,68.3*,-18.6,17.2,1.8
COc1ccc(CN(C(=O)CSc2nnc(-c3c[nH]c4ccccc34)o2)c2ccc(F)cc2)cc1OC,37.4,35.0,31.5,9.9*
Cc1ccc(CC(NC(=O)c2ccccc2)C(=O)NC(Cc2ccccc2)C(=O)O)cc1 (stereo unspecified),1.0,20.6,14.3,1.4
Nc1nc(CN2CCCCCC2)nc(Nc2ccccc2)n1,-10.6,-20.4,0.2,1.0
CC1(C)CC(=O)c2c(oc3cc(O)c(O)cc23)C1,-24.3,-25.2,84.4*,1.0
O=C(OCc1nnn(Cc2ccccc2)c1-c1c(COC(=O)c2ccccc2)nnn1Cc1ccccc1)c1ccccc1,.,5.6,.,.
CCN1C(=O)CC(N2CCN(c3ccc(C(=O)c4ccncc4)cc3)CC2)C1=O (stereo unspecified),0.4,44.8,73.0*,1.7
Cn1c(=O)c2c(nc(CN3CCc4ccccc4C3)n2Cc2ccccc2F)n(C)c1=O,3.1,22.9,61.2*,3.1
CCOC(=O)c1ccccc1NC(=O)c1cncc(Br)c1,8.9,72.9*,-1.7,4.0
O=C(NCCNC(=O)c1cc(OCC(F)(F)F)ccc1OCC(F)(F)F)Nc1ccc(OC(F)(F)F)cc1,-3.0,90.4*,-1.1,5.7
O=C(NCc1ccco1)c1cc2cc3ccc(Cl)cc3nc2o1,2.9,80.2*,5.5,3.7
Cc1nn(C)cc1CNCc1ccc(OCC(O)CN(C)Cc2ccccc2)cc1 (stereo unspecified),-3.3,-22.2,86.5*,0.1
COc1ccc(-c2csc(N=C(N)N)n2)cc1,-2.9,-9.8,59.6*,0.7
O=C(CN1CCN(C/C=C/c2ccccc2)CC1)Nc1cc([N+](=O)[O-])ccc1Cl,17.8,30.3,55.9*,0.8
CC1CN(Cc2cn(C)nc2-c2ccc(Oc3ccccc3)cc2)CCN1C (stereo unspecified),-14.3,-0.5,49.4,-0.6
O=C(O)CC1SC(N/N=C/c2ccc(Br)cc2)NC1=O (stereo unspecified),-2.5,-9.7,-2.9,0.5
CC(=O)Oc1oc(-c2ccccc2)nc1C=Nc1ccccc1,3.0,-2.2,-8.4,-0.5
SMILES,WT yeast gro inh,CHOP inh,L major viab,RAM inhibit
CCN(CC)CCCNC(=O)c1sc2ncn(CC(=O)Nc3ccc(C)c(Cl)c3)c(=O)c2c1C,-14.6,9.9,11.1,2.9
O=C(Cn1c(=O)n(-c2ccccc2)c(=O)c2sccc21)NCc1ccccc1,-6.8,53.0,0.4,3.1
c1ccc(-n2nnnc2SCc2cccc(CSc3nnnn3-c3ccccc3)n2)cc1,6.1,-16.2,34.1,8.9*
CCOc1ccc2nc(NC(=O)CSc3nc4cccnc4n3C)sc2c1,4.1,76.6*,8.7,6.1
Cc1ccccc1C(=O)Nc1nnc(-c2ccc(F)cc2)o1,69.9*,24.9,33.1,1.5
C/C(=N\NC(=O)CNC(=O)c1ccc2c(c1)OCO2)c1ccco1,-14.6,-4.2,53.0*,2.4
O=C(CN1C(=O)S/C(=C/C=C/c2ccccc2)C1=O)Nc1ccc(C(=O)O)cc1,-12.0,4.5,2.6,0.9
COc1cc(/C=C2\C(=O)N(c3ccc(S(N)(=O)=O)cc3)N=C2C)ccc1OC(=O)c1ccco1,7.3,4.9,-4.4,3.3
CSc1ccc(CNC2CC2)cc1,29.9,2.7,-2.5,-0.1
O=C(Cc1ccc(Cl)cc1Cl)NCC1(N2CCOCC2)CCCCC1,4.3,4.6,8.8,2.0
CCOC(=O)C1=NNC2C(=O)N(Cc3ccccc3)C(=O)C12 (stereo unspecified),.,14.5,.,.
Cc1noc(C)c1-c1nc(CS(=O)(=O)c2ccccc2)no1,.,3.8,.,.

# Screening data from PubChem.
